Results filed as inconclusive are left out. Values without a mark were called inactive. Active and inactive are the calls of the source. Calls follow the shape of the dose curve; as a rule, active = well fitted activation curve with a large enough effect; inconclusive = small, poorly fitted or top-dose-only effect; inactive = no such curve, though single readings can be large or run the other way.
Experiment: qHTS assay for re-activators of p53 using a Luc reporter: Hit Validation; also: nearly all actives have a fitted effect of over 75% in size; as to activation: 0% is about no effect
Conditions: p53-responsive luciferase reporter cells, luminescence, H1299 line expressing heat-sensitive Ala138Val p53; series mostly up to 46.1 µM
Procedure, shortened: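 H1299 (p53-null) cells stably carrying p53-A138V and a BP100-luciferase reporter, 1000 cells/well, treated 24 h at 37 deg C. Compounds at several concentrations, 1:5 dilution; nocodazole control; luminescence read after 10 min with detection reagent.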
Potency is read from the fitted curve at half-maximal effect.

| SMILES | Potency | activation |
| --- | --- | --- |
| CN(C)c1ccc(N=Cc2nc(-c3ccccc3)oc2OC(=O)c2cccc(Cl)c2)cc1 | 2.06 µM (active) |  |
| O=C(N/N=C\c1cccc(Cl)c1)c1n[nH]c2c1CCCC2 | 4.11 µM (active) |  |
| CCCCn1c(O)c(N=Nc2ccccc2O)c2ccccc21 | inactive |  |
| CC(=O)c1cc2c(C)c(C(=O)c3ccccc3)oc2cc1O | 0.411 µM (active) |  |
| Cc1ccc2cc3c(N)c(C(=O)N4CCOCC4)sc3nc2c1 | 1.03 µM (active) |  |
| Cc1cc(C)nc(SCC(=O)OCC(=O)Nc2nc3ccccc3s2)n1 | inactive |  |
| Cc1nc(NCCc2ccccc2)c2nnn(Cc3ccccc3Cl)c2n1 | inactive |  |
| O=C(CSc1ccccc1)Nc1ccc(-c2nc3ccccc3[nH]2)cc1 | inactive |  |
| Cc1ccc(C(=O)Nc2ccn(C)n2)cc1 | 8.2 µM (active) |  |
| Cc1cc(C(=O)N2CCN(c3ccccc3Cl)CC2)c(C)o1 | 29.1 µM (active) |  |
| Cc1cc(/C=C2/C(=O)NN(c3ccccc3)C2=O)c(C)n1-c1cccc(O)c1 | 10.3 µM (active) |  |
| COc1ccc(N2CCN(CCCNC(=O)C3(S(=O)(=O)c4ccc(Cl)cc4)CC3)CC2)cc1 | inactive |  |
| COCCN(Cc1cn[nH]c1-c1ccc2cc(OC)ccc2c1)C(C)C | inactive |  |
| COc1ccc(N2CCN(CC(=O)Nc3ccc(C)cc3)CC2)cc1 | inactive |  |
| Cc1ccc(C)c(C(=O)COC(=O)c2n[nH]c3ccccc23)c1 | 18.4 µM (active) |  |
| O=C(N/N=C/c1cn(-c2ccccc2)nc1-c1cc2ccccc2o1)c1ccccc1Br | 7.31 µM (active) |  |
| CCOc1ccc2c(c1)C(C)=CC(C)(C)N2S(=O)(=O)c1ccc(NC(C)=O)cc1 | inactive |  |
| COc1ccc(N2C(=O)CC(Cc3ccc(Br)cc3)C2=O)cc1 (stereo not drawn) | inactive |  |
| O=c1cc(-c2ccc3c(c2)OCCO3)oc2ccc(Cl)cc12 | 0.82 µM (active) |  |

| SMILES | Potency | activation |
| --- | --- | --- |
| O=C(Nc1ccc(NC(=O)C2CCCCC2)cn1)c1ccco1 | 2.59 µM (active) |  |
| COc1ccccc1C(=O)O/N=C(\N)c1ccccc1Cl | inactive |  |
| COc1cc(NC(=O)CN2C(=O)COc3ccc(S(=O)(=O)N4CCCC4)cc32)cc(OC)c1 | inactive |  |
| Clc1ccc(-c2nnc(SCc3ccon3)o2)c(Cl)c1 | 0.366 µM (active) |  |
| COc1cc(C(=O)NCCc2cn3ccc(C)cc3n2)cc(OC)c1OC |  | 13.6% [at 9.22 µM] |
| Cc1cc(C(=O)Nc2ccc(Br)cn2)sc1C | 2.06 µM (active) |  |
| COc1ccc(-n2cnc3c(cnn3CCC#N)c2=N)cc1 | inactive |  |
| COc1ccccc1OCCn1nnc2ccccc21 | inactive |  |
| O=C(COC(=O)c1ccc(F)cc1)NC1CC1 | inactive |  |
| O=C(COC(=O)C12CC3CC(CC(O)(C3)C1)C2)Nc1ccc(Br)cc1F | 14.6 µM (active) |  |
| Cc1cccc(NC(=O)Nc2ccc(C)cc2Br)c1 | 16.4 µM (active) |  |
| Cc1ccc(NC(=O)Nc2ccccc2)c(Br)c1 | 8.2 µM (active) |  |
| Oc1ccccc1-c1cc(-c2ccc3c(c2)OCCO3)n[nH]1 | 0.184 µM (active) |  |
| Cc1cc(C)cc(OCC(=O)NNC(=O)c2ccccn2)c1 | inactive |  |
| Cc1ccc2nc(N3C(=O)C(O)=C(C(=O)c4ccc(C)o4)C3c3ccco3)sc2c1 (stereo not drawn) | inactive |  |
| Cc1cccc(N2CCN(S(=O)(=O)c3ccc4c(c3)CCC(=O)N4)CC2C)c1 (stereo not drawn) | inactive |  |
| Cc1ccc(NC(=O)c2ccc3nc[nH]c3c2)cc1C | 23.1 µM (active) |  |
| COc1ccc2c(=O)c(-c3nc(C)cs3)coc2c1 | 2.06 µM (active) |  |
| c1nc(C2CCCCC2)cc2cc3c(cc12)OCO3 | 6.51 µM (active) |  |

Reference: PubChem BioAssay AID624305 (National Center for Advancing Translational Sciences (NCATS), 2012)
